GRK2 aptamer HTS – human GRK2 inhibition via aptamer displacement | P25098 | bead flow cytometry, FAM-aptamer displacement from GRK2 | inhibition of aptamer binding, % at 10 µM | 0.59% of 330,000 active | AID 488847;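 active = inhibition of aptamer binding above 40%, roughly 3 SD of noise, on plates passing a quality check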;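 note: median bead fluorescence of bound FAM aptamer so fluorescent compounds give negative values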
PABP1 MLLE inh – inhibitors of microRNA-mediated deadenylation, human PABP1 MLLE binding. P11940. GST-MLLE / FITC-PAM2 fluorescence polarization. inhibition, % at 20 µM. 0.36% of 360,000 active; in the data active = inhibition above about 35%, passing the limit was not always enough;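 note: plate controls were DMSO wells with GST-MLLE for no effect and wells lacking GST-MLLE protein for full effect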
PABP FP inh – PABP-poly(A) binding inhibition; P11940; PABP-poly(A) RNA binding, fluorescence polarization; inhibition, % at 35 µM; 1% of 290,000 active; AID 2014;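 note: calls also rest on retests at 20 µM and on dose response follow-up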
PERK inhibitor – blocks human PERK kinase | inhibition, % at 5.6 µM | 0.17% of 220,000 active | Q9NZJ5 | CHO PERK-DD fusion, SEAP luminescence translation reporter;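 active = inhibition above the mean inhibition of all tested compounds plus 3 SD, set separately per screening campaign, cut at about 2.9% in these data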;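 note: PERK kinase domain activated by AP20187 dimerizer at 100 nM; 0% = DMSO with dimerizer and 100% = rapamycin at 8.4 µM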
eIF4H inh – inhibitors of RNA binding by human eIF4H; eIF4H fluorescence polarization binding assay; inhibition, % at 35 µM; 0.94% of 290,000 active;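 note: calls also rest on retests at 20 µM and on dose response follow-up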
Starred values were filed as active, the others as inactive; ? = inconclusive; nt = no result shown; + = active, no number. Hits are enriched below; roughly 1.9% of the tested compounds scored in any of these assays. Unless noted, the rule behind the calls is not given here.

SMILES	GRK2 aptamer HTS	PABP1 MLLE inh	PABP FP inh	PERK inhibitor	eIF4H inh
CCCCCCCCNC(=O)c1cccnc1SCC(=O)Nc1ccc(OC)cc1OC	1.0	-4.6	6.4*	0.7	64.2*
CSCCC(NC(=O)c1ccccc1)C(=O)OCC(=O)c1ccc[nH]1 (stereo not drawn)	5.0	-4.9	-0.3	0.0	33.5
Cc1nc(-c2ccccc2)cc(-c2ccccc2)n1	3.0	9.2	nt	nt	nt
C/C(=N\NC(=O)c1cc(O)ccc1O)c1cccc(NC(=O)c2ccc(Cl)cc2)c1	0.0	12.0	87.0*	nt	90.0*
COc1ccc(C)cc1Nc1nnc(C)c(=O)[nH]1	0.0	-19.1	-15.2	2.8	-12.5
O=C(CSc1ccc(-c2ccco2)nn1)N1CCCCC1	1.0	27.6	2.1*	0.4	94.7
CCN1C=C(Cc2cccs2)C2=C(C1)C(c1cccs1)C(C#N)=C(N)O2 (stereo not drawn)	2.0	-20.6	67.2*	-1.1	93.3*
O=C(Nc1ccc2nn(-c3ccccc3)nc2c1)c1ccco1	2.0	1.3	1.0	-0.7	5.0
Cc1cccc2cc(-c3nc4ccc(C(=O)O)cc4[nH]3)c(=O)oc12	2.0	-8.0	43.0	nt	64.9*
COc1ccc(CCNC(=O)c2cc3c(=O)n4ccccc4nc3n(Cc3ccco3)c2=N)cc1OC	0.0	-1.8	9.7	nt	87.0*
CCN1CCN(C(=O)C2CCC(=O)N(Cc3cccc(C(F)(F)F)c3)C2)CC1 (stereo not drawn)	1.0	-5.0	1.2	nt	-2.9
CCOc1ccc2nc(N3CCCC(C(=O)NCCCN4CC(C)CC(C)C4)C3)sc2c1 (stereo not drawn)	0.0	4.2	13.2	nt	-8.4
COc1ccc2[nH]c(=O)c(C(c3nnnn3CC3CCCO3)N3CCc4ccccc4C3)cc2c1 (stereo not drawn)	4.0	36.7	22.7	0.8	1.6
COc1ccc(NC(=S)N(Cc2ccc(C(=O)O)cc2)Cc2ccc(OC)c(OC)c2)cc1	3.0	-10.2	+	-0.1	91.1*
Cc1n[nH]c(=S)n(NC(=O)/C=C/C(=O)Nn2c(=S)[nH]nc(C)c2=O)c1=O	nt	9.6	86.4*	0.2	92.4*
CCN(C(=O)C(C)OC(=O)C1C(C(=O)OC)=C(C)NC(C)=C1C(=O)OC)c1ccccc1 (stereo not drawn)	0.0	6.5	-3.3	0.1	-3.5
Cc1ccc(NC(=O)Nc2sc(=S)n(C)c2C)cc1	1.0	-55.3	-8.7	-0.2	3.3
CCCCC(=O)Nc1ccc(NC(=S)NC(=O)CC(C)C)cc1OC	0.0	15.5	74.7*	0.7	+
COc1ccc2c(c1)c1ccc3c(c1n2C)C(=O)C=CC3=O	nt	48.8*	11.9	0.1	5.4
O=C(CO/N=C/c1ccc(OC(F)F)cc1)N1CCc2ccccc21	100.0*	-25.5	-7.4	0.4	-2.4
O=C(CSc1nnc(CNC(=O)c2c(F)cccc2Cl)o1)NCc1ccc(F)cc1	1.0	-12.7	4.3	nt	77.1
Cc1ccc(CN2C(=O)N/C(=C\c3ccc(-c4ccc(C(=O)O)cc4C)o3)C2=O)cc1	17.0	2.9	72.9*	0.5	87.2*
Cc1ccc(C)c(C(=O)C(C)OC(=O)CN2C(=O)NC3(CC(C)CC(C)(C)C3)C2=O)c1 (stereo not drawn)	0.0	-14.0	-5.9	nt	-4.4
O=Cc1cn[nH]c1-c1cccc([N+](=O)[O-])c1	0.0	-5.1	-8.8	1.0	-0.8
COc1ccc(C)cc1NC(=O)C(NC(=O)c1cc(OC)c(OC)c(OC)c1)C(C)C (stereo not drawn)	0.0	-7.5	1.6*	0.3	91.4*
SMILES	GRK2 aptamer HTS	PABP1 MLLE inh	PABP FP inh	PERK inhibitor	eIF4H inh
Cc1oc(-c2cc(F)cc(F)c2)nc1CN1CCN(C(=O)c2ccco2)CC1	4.0	11.2	-7.8	nt	-1.9
CCC1(C)Cc2c(sc3[nH]c(=O)[nH]c(=O)c23)CS1 (stereo not drawn)	0.0	32.3	65.6*	1.5	66.5*
NC(=O)c1ccsc1NC(=O)COC(=O)c1ccccn1	0.0	-2.4	nt	nt	nt
COc1nc(-c2ccccc2)cc(-c2ccccc2)n1	0.0	-13.0	84.3*	-0.4	+
O=C(NCc1ccco1)/C(=C\c1cccs1)NC(=O)c1cccs1	0.0	-4.5	20.2	0.2	5.4
CS(=O)(=O)Nc1nc2n(n1)C(c1ccccc1)C=C(c1ccc(Br)cc1)N2 (stereo not drawn)	2.0	147.4	10.9*	2.5	76.3*
CN(C)C(=O)c1cn(-c2ccc(Cl)cc2)c(=O)c2ccccc12	0.0	-10.5	2.2	0.6	2.5
COC(=O)c1cc2c(-c3ccccc3)cc3ccccn3c-2c1C(=O)OC	1.0	35.4	108.6*	-1.0	?
Brc1ccc(Nc2nc3ccccc3n3nnnc23)cc1	0.0	nt	87.0*	0.5	79.1*
Cc1ccc(CC(=O)NCCN2CCOCC2)cc1	0.0	0.0	4.1	nt	0.9
Cc1ccc(S(=O)(=O)N2CCOCC2)cc1NC(=O)COC(=O)c1ccc2c(c1)OCCO2	0.0	-9.8	5.6	0.8	-11.3
CCc1c(O)nc(SCC(=O)Nc2c(C)cccc2C)n(-c2ccc(F)cc2)c1=O	nt	-82.4	nt	nt	nt
O=C(CSc1nnc(-c2cccnc2)o1)Nc1ccccc1F	0.0	44.3*	nt	nt	nt
O=C(CN1CC(=O)Nc2ccccc21)Nc1ccc(F)c(F)c1	0.0	-23.1	-14.3	1.6	-0.8
Nc1cccc2cnccc12	2.0	0.9	52.5	1.1	87.9*
CC1CCN(C(=O)CSc2nncn2-c2ccccn2)CC1	2.0	38.8*	-12.7	1.1	-8.1
O=C1CCNCCN1[C@H](CO)c1ccccc1	3.0	8.4	-2.5	nt	-9.3
O=C1OC(Nc2cc(Br)cc3cccnc23)c2ccccc21 (stereo not drawn)	3.0	8.3	+	0.0	65.2*
Cc1cc2cc(CNC(=S)Nc3ccc(OC(F)F)cc3)ccc2n1C	0.0	39.3*	+	0.2	74.8*
O=C(CCn1c(=O)sc2ccccc21)NC1CCCCC1	4.0	10.0	9.1	nt	6.6
Cc1cccnc1NC(=O)CCc1nnc2ccc(NCc3ccco3)nn12	7.0	11.3	12.0	nt	21.0
CCOc1[nH]c(/N=C/c2ccco2)c(C#N)c1C#N	3.0	18.8	126.3*	1.4	99.7*
O=C(COC(=O)c1ccc[n+]([O-])c1)Nc1c(Br)cc([N+](=O)[O-])cc1Br	2.0	nt	-1.7	1.0	-4.7
O=C1CC(c2ccc(Cl)cc2)CC(=O)C1CS(=O)(=O)c1ccccc1 (stereo not drawn)	8.0	30.5	9.8	-1.0	-3.6
Cn1c2ccccc2c(=O)c2ccc(C#CC3(O)CCCCC3)cc21	0.0	-5.4	-2.5	nt	-0.8
SMILES	GRK2 aptamer HTS	PABP1 MLLE inh	PABP FP inh	PERK inhibitor	eIF4H inh
COCC(=O)N/N=C(\C)CC(=O)NCc1ccco1	0.0	2.8	-8.9	0.7	0.0
CC(C)n1c(=O)[nH][nH]c1=S	1.0	-37.7	2.8	0.2	-7.8
CC1(C)S/C(=N/N=C/c2ccco2)NC1=O	0.0	-21.1	121.0*	1.1	?
Cc1cc(C(=O)CSc2nc3ccc(Cl)cc3[nH]2)c(C)n1Cc1ccco1	0.0	-92.4	nt	nt	nt
N#CC1(Nc2cccc(Cl)c2)CCCC1	nt	11.0	nt	nt	nt
Cc1ccc(C)c2nc3sc(C(=O)O)cc3cc12	1.0	-4.6	3.5	1.0	-6.4
CN[C@H]1C[C@H]2c3[nH]c4ccc(-c5ccc(OC)cc5)cc4c3CCN2C(=O)[C@H]1[C@H](C)O	nt	-26.9	nt	nt	nt
Nn1c(SCC(=O)Nc2ccccc2F)nnc1C1CCCCC1	2.0	-5.7	1.1	nt	-3.5
Cc1nn(-c2ccccc2)c2nc(-c3ccco3)cc(C(=O)O)c12	7.0	6.4	66.2*	0.0	88.2*

Assay outcomes (PubChem)
